Results: PubChem BioAssay (NCATS)
Several values for one entry are separate records, joined by “and”; a condition that tells them apart may be missing. Equal entries are not always repeated. Records with an inconclusive call do not appear. Activity calls are given as the source filed them. Unless noted, the call rests on the fitted dose curve; in most records, active means well fitted curve in the direction sought with a large enough effect; inconclusive means small, poorly fitted or top-dose-only effect, or another doubt; inactive means no such curve, though single readings can be large; an effect the other way counts as inactive or inconclusive.

Legend:
[1] = qHTS for differential inhibitors of proliferation of Plasmodium falciparum line HB3 (AID 1886); conditions: Potency: Plasmodium falciparum HB3 proliferation inhibition;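 further: parasites grown with compound for 72 h before SYBR Green readout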; further: potency means the concentration at half of the fitted maximal effect
[2] = qHTS Assay for Identification of Small Molecule Inducers of Hypoxia Response (AID 2120; active means well fitted curve in the direction sought with a large enough effect in the signal ratio, with a control signal flat, not every such curve was filed as active; the % refers to the signal ratio)
Procedure, shortened: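 Reporter induction read as the CCF4 blue/green (460nm/530nm) emission ratio after 2.5 h dye loading at room temperature. ME-180 HRE-beta-lactamase cells received titrated compounds for 17 h at 37 degrees Celsius; AC50 values derived.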

[3] = biological target: ATP-dependent DNA helicase Q1 (Homo sapiens) (UniProt P46063); experiment: qHTS Validation Assay for Inhibitors of RecQ-Like Dna Helicase 1 (RECQ1) (AID 2353)
Procedure, shortened: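 RECQ1T1 50 nM; forked duplex (20 bp + 30-nt ss tails) 200 nM, ATP 2 mM final; pH 8.0, 2 mM MgCl2, 2.5 ug/ml poly(dI-dC); 15 min compound preincubation; discontinuous kinetic read over 2 h at RT.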

[4] = Cytometric Cell-Based qHTS for Inhibitors of the mTORC1 Signaling Pathway in MEF (Tsc2-/-, p53-/-) Cells (AID 2660);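 further: Tsc2 and p53 null MEFs carrying empty vector with compound for 24 h; percent of cells above a phospho-rpS6 to PI ratio cutoff in each well; series mostly up to about 38 µM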
Procedure, shortened: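 Immunofluorescence qHTS of rpS6 Ser235/236 phosphorylation: MEFs (Tsc2-/-, p53-/-) treated 24 h, 37 C, in DMEM + 10% FBS. Alexa-488 signal normalized to PI count, referenced to rapamycin (7.5 nM) and DMSO; PI cell number recorded for viability.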

[5] = High Content Imaging Cell-Based qHTS for Inhibitors of the mTORC1 Signaling Pathway in MEF (Tsc2-/-, p53-/-) Cells (AID 2666);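 further: percent of cells scored positive for phospho-rpS6 Ser235/236 immunostaining by imaging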; further: potency means the concentration at half of the fitted maximal effect
Procedure, shortened: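 MEF Tsc2-/- p53-/- (empty vector), DMEM/10% FBS; cpd 24 h 37 °C; PFA fix, Alexa-488 p-rpS6 S235/236 Ab, Hoechst; imaged; rapamycin-defined inhibition; % positive cells/well.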

[6] = Cytometry Cell-Based qHTS for Inhibitors of the mTORC1 Signaling Pathway in MEF cells (AID 2668); further: potency means the concentration at half of the fitted maximal effect
Procedure, shortened: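 Tsc2-/-, p53-/- MEFs re-expressing WT Tsc2; cpd 24 hrs, 37 degree Celsius; PFA fix, Alexa-488 p-rpS6 (Ser235/236) Ab 2 hrs RT, PI counterstain; Acumen 488nm scan; p-S6/PI ratio → % positive cells; PI count = viability.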

[7] = qHTS Assay for Modulators of Human Peripheral Myelin Protein 22 (PMP22) Expression/Activity (AID 1967; active means well fitted curve in the direction sought with a large enough effect in the signal ratio; the % refers to the signal ratio)
Procedure, shortened: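 Luminescence ratio of Pmp22 promoter-driven green luciferase to EF-alpha-driven red luciferase, in engineered mouse MSC80 Schwann cells, served as read-out. Compounds were incubated 24h; untreated cells defined 0% Activity; curves were classified by r2, magnitude and activity.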

[8] = High Content Imaging Cell-Based qHTS for Inhibitors of the mTORC1 Signaling Pathway in MEF Cells (AID 2667); further: potency means the concentration at half of the fitted maximal effect
Procedure, shortened: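 Read-out is the share of phospho-rpS6-positive cells per well, from Hoechst-normalized Alexa-488 Ser235/236 staining imaged on IN Cell. Cells: WT Tsc2-expressing Tsc2-/-, p53-/- MEFs exposed to compound for 24 hrs.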

[9] = biological target: Ferritin light chain (Equus caballus) (UniProt P02791); experiment: qHTS Validation Assay for Identification of Novel General Anesthetics (AID 2323); further: series mostly up to about 77 µM
Procedure, shortened: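 Fluorescence at 535 nm (excitation 380 nm) reported loss of 1-AMA binding to horse-spleen apoferritin (10 uM) in PBS with 50% saturated 1-aminoanthracene, after 10 min room-temperature incubation with compound; values from Hill fits of normalized response.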

[10] = biological target: RecQ-like DNA helicase BLM (Homo sapiens) (UniProt P54132); experiment: qHTS Validation Assay for Inhibitors of Bloom's syndrome helicase (BLM) (AID 2364)
Procedure, shortened: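 50 nM BLM preincubated 15 min at room temperature with compound in pH 8.0 Tris buffer containing 2.5 ug/ml poly(dI-dC); started with 200 nM TAMRA/BHQ-2 forked duplex and 2 mM ATP (final). Unwinding read as TAMRA fluorescence increase, two reads 2 h apart.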

Measured: Potency

RecQ-like DNA helicase BLM (Homo sapiens), sequence (P54132 whole entry, looked up): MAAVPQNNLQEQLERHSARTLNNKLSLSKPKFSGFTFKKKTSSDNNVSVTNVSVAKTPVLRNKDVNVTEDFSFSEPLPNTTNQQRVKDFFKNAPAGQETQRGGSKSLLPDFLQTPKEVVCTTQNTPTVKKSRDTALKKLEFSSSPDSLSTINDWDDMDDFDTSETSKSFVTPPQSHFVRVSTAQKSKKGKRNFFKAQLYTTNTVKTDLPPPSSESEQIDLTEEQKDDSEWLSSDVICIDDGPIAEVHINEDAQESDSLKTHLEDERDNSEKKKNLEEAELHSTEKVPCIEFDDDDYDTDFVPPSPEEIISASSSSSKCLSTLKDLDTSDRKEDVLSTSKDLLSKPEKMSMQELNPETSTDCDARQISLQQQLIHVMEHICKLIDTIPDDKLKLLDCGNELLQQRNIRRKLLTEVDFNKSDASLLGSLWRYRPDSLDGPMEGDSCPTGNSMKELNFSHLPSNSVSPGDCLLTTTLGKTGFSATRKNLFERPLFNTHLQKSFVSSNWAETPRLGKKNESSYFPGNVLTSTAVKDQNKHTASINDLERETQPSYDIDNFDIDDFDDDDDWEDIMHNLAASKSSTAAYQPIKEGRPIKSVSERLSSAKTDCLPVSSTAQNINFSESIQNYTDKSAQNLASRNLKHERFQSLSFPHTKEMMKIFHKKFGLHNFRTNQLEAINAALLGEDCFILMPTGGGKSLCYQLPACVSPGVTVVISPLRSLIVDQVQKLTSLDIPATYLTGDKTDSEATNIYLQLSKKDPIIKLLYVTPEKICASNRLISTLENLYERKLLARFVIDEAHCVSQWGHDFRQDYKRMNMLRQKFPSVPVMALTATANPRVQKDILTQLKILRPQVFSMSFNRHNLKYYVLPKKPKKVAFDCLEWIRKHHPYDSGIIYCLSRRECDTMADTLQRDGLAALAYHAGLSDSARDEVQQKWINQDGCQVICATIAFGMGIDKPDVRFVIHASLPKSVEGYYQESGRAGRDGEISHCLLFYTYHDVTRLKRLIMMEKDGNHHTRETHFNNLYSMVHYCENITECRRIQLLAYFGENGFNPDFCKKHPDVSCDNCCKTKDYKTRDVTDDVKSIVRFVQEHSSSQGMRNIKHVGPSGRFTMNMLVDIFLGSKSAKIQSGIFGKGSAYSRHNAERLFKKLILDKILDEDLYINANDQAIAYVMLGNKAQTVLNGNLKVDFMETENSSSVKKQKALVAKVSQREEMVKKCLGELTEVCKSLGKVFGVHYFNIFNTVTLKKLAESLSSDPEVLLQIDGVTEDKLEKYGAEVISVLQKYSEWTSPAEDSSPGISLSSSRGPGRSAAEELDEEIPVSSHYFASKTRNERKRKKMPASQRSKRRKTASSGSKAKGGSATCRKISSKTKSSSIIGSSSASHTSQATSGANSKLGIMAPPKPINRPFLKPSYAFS
Ferritin light chain (Equus caballus), sequence (P02791 2-175 limits assumed): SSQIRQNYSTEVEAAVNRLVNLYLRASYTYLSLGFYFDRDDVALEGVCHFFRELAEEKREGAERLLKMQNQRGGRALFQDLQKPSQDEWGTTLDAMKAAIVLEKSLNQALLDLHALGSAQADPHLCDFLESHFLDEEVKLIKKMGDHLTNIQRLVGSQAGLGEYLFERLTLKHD
ATP-dependent DNA helicase Q1 (Homo sapiens), sequence (P46063 whole entry, looked up): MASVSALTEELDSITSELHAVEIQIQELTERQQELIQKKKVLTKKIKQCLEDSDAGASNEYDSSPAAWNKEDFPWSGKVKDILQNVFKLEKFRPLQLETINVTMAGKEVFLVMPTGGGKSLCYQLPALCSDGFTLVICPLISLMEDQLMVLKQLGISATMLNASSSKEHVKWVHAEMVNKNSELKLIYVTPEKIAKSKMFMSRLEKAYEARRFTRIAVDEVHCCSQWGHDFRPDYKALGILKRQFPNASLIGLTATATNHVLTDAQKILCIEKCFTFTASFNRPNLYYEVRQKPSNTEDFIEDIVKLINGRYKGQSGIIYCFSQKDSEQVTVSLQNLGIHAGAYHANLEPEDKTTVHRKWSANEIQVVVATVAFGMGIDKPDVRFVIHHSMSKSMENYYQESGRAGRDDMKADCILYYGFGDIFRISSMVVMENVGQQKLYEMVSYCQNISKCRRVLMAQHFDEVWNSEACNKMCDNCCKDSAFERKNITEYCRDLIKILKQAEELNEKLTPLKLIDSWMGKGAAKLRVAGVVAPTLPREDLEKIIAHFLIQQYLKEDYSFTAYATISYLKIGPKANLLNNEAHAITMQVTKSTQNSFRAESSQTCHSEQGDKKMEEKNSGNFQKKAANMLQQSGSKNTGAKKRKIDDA

NC(=O)N1c2ccccc2C=Cc2ccccc21
inactive: [1] | [2] | [3] | [4] | [5] | [6]

CC(=O)OCC1=C(C(=O)O)N2C(=O)[C@@H](NC(=O)Cc3cccs3)[C@H]2SC1
not listed: [2] | [9] | [10]
inactive: all other assays above

CCCCCN(CCCCC)C(=O)C(CCC(=O)O)NC(=O)c1ccc(Cl)c(Cl)c1 (stereo unspecified)
not listed: [2] | [3] | [10]
inactive: all other assays above

CO[C@@]1(NC(=O)CSCC#N)C(=O)N2C(C(=O)O)=C(CSc3nnnn3C)CS[C@@H]21
not listed: [2] | [7] | [10]
inactive: all other assays above

CC(=O)Oc1cc(C(C)C)c(OCCN(C)C)cc1C
not listed: [2] | [7] | [10]
inactive: all other assays above

COCC(=O)O[C@]1(CCN(C)CCCc2nc3ccccc3[nH]2)CCc2cc(F)ccc2[C@@H]1C(C)C
inactive: [3]
active: [1] 5.01 µM

CCCCNc1c(C(=O)OCC)c(C)nc2c1cnn2CC
inactive: [9] | [4] | [5] | [8] | [6]
active: [1] 12.6 µM

CCCN(CCC)C(=O)C(CCC(=O)O)NC(=O)c1ccccc1 (stereo unspecified)
not listed: [2] | [7] | [9]
inactive: all other assays above

NC(Cc1ccc(Cl)cc1)C(=O)O (stereo unspecified)
inactive: [1] | [9] | [3] | [4] | [6]

O=C1CC2(CCCC2)CC(=O)N1CCCCN1CCN(c2ncccn2)CC1
inactive: [1] | [9] | [10] | [4] | [5] | [8]

Cc1nnc(SCC2=C(C(=O)O)N3C(=O)[C@@H](NC(=O)Cn4cnnn4)[C@H]3SC2)s1
inactive: [1] | [9] | [4] | [5] | [8] | [6]

OC(CCN1CCCCC1)(c1ccccc1)C1CCCCC1 (stereo unspecified)
inactive: [9] | [4] | [5] | [8] | [6]
active: [1] 11.2 µM

C[C@H](CS)C(=O)N1CCC[C@H]1C(=O)O
inactive: [1] | [9] | [3] | [4] | [8] | [6]

Fc1ccc(C(c2ccc(F)cc2)N2CCN(C/C=C/c3ccccc3)CC2)cc1
inactive: [9] | [4] | [5] | [8] | [6]
active: [1] 10 µM

Nc1nc(N)c2nc(-c3ccccc3)c(N)nc2n1
inactive: [3] | [4] | [5] | [8]
active: [1] 12.6 µM

CN(C)CCOC(=O)COc1ccc(Cl)cc1
inactive: [1] | [9] | [4] | [8] | [6]

CC(C)NNC(=O)c1ccncc1
inactive: [1] | [9] | [3] | [4] | [5] | [6]

O=C(CCCN1CCC(O)(c2cccc(C(F)(F)F)c2)CC1)c1ccc(F)cc1
inactive: [3] | [4]
active: [1] 10 µM

CC1=C(C)C(=O)C(CCCCC#CCCCC#CCO)=C(C)C1=O
inactive: [3] | [4] | [5]
active: [1] 8.91 µM

FC(F)(F)c1ccccc1-n1ccnc1
inactive: [1] | [9] | [3] | [4] | [6]

CCOC(=O)C1=C(C)NC(C)=C(C(=O)OC)C1c1cccc([N+](=O)[O-])c1 (stereo unspecified)
inactive: [3] | [4]
active: [1] 11.2 µM

CN1CCN(CC(=O)N2c3ccccc3C(=O)Nc3cccnc32)CC1
inactive: [1] | [9] | [4] | [8] | [6]

C[n+]1cc2c3c(ccc2c2ccc4cc5c(cc4c21)OCO5)OCO3
inactive: [9] | [3] | [5] | [8]
active: [1] 3.16 µM

CC(C)[N+](C)(CCOC(=O)C1c2ccccc2Oc2ccccc21)C(C)C
inactive: [9] | [4] | [5] | [8]
active: [1] 7.08 µM

OCCN1CCN(CCCN2c3ccccc3C=Cc3ccccc32)CC1
inactive: [9] | [3] | [4] | [8] | [6]
active: [1] 8.91 µM and 12.6 µM

COc1ccc(CN(CCN(C)C)c2ccccn2)cc1
not listed: [2] | [7] | [10]
inactive: all other assays above

CNC1(C)C2CCC(C2)C1(C)C (stereo unspecified)
not listed: [2] | [7] | [10]
inactive: all other assays above

CN(C)C(=O)Oc1cccc([N+](C)(C)C)c1
inactive: [1] | [9] | [4] | [5] | [8]

CCCOc1ccccc1-c1nc2n[nH]nc2c(=O)[nH]1
inactive: [1] | [9] | [3] | [4] | [8]

NC(=O)c1ncn([C@@H]2O[C@H](CO)[C@@H](O)[C@H]2O)c1O
inactive: [1] | [9] | [3] | [4] | [8]

CC1=NS(=O)(=O)c2cc(Cl)ccc2N1
inactive: [1] | [3] | [10] | [4] | [5] | [8]

CCC(=O)c1ccc2c(c1)N(CCCN(C)C)c1ccccc1S2
active: [1] 11.2 µM | [8] 16.5 µM
inactive: [3] | [10] | [4] | [5]

CN(C)C(=O)Oc1ccc[n+](C)c1
inactive: [1] | [3] | [10] | [4] | [5] | [6]

NC/C=C/C(=O)O
inactive: [1] | [9] | [3] | [4] | [8]

C=CCc1ccccc1OCC(O)CNC(C)C (stereo unspecified)
active: [1] 11.2 µM
inactive: [9] | [3] | [4] | [6]

CC(=O)Nc1nnc(S(N)(=O)=O)s1
inactive: [1] | [9] | [3] | [4] | [5] | [6]

NCCCNCCSP(=O)(O)O
inactive: [1] | [9] | [4] | [5] | [8] | [6]

CCCC(C(=O)OCCN(CC)CC)(c1ccccc1)c1ccccc1
inactive: [9] | [4] | [5] | [8]
active: [1] 2.51 µM

C[C@]12CCC(=O)C=C1CC[C@@H]1[C@@H]2C(=O)C[C@@]2(C)[C@H]1CC[C@]2(O)C(=O)CO
inactive: [1] | [9] | [3] | [4] | [8] | [6]

CCCCNc1ccc(C(=O)OCCN(C)C)cc1
inactive: [1] | [9] | [3] | [4] | [8] | [6]

CN(C)CCN(Cc1cccs1)c1ccccn1
inactive: [1] | [10] | [4] | [5] | [8] | [6]

Cc1ccc(Cl)c(Nc2ccccc2C(=O)O)c1Cl
inactive: [1] | [4] | [5] | [8] | [6]

COc1cc(Cc2cnc(N)nc2N)cc(OC)c1OC
not listed: [1] | [2] | [10]
inactive: all other assays above

NC(N)=NC(=O)Cc1c(Cl)cccc1Cl
inactive: [3] | [4] | [8] | [6]
active: [1] 1.41 µM

O=C(CCNNC(=O)c1ccncc1)NCc1ccccc1
inactive: [7] | [3] | [4] | [5] | [6]

C[N+](C)(C)CCOC(N)=O
inactive: [1] | [4] | [5] | [6]

CN(C)C/C=C(/c1ccc(Br)cc1)c1cccnc1
inactive: [9] | [3] | [10] | [4] | [5] | [8]

NC(=Nc1ccccc1)Nc1ccccc1
inactive: [2]

Cc1nc2sccn2c(=O)c1CCN1CCC(=C(c2ccc(F)cc2)c2ccc(F)cc2)CC1
active: [1] 11.2 µM | [6] 11.7 µM
inactive: [3] | [4] | [5]

Cc1cc(C)c(/C=C2\C(=O)Nc3ccccc32)[nH]1
inactive: [1] | [4]

CC(C)COCC(CN(Cc1ccccc1)c1ccccc1)N1CCCC1 (stereo unspecified)
inactive: [1] | [4] | [5] | [8] | [6]

O=C(O)CCCCCCCC(=O)O
inactive: [1] | [3] | [4] | [5] | [8]

CC(=O)[C@]1(O)Cc2c(O)c3c(c(O)c2[C@@H](O[C@H]2C[C@H](N)[C@H](O)[C@H](C)O2)C1)C(=O)c1ccccc1C3=O
active: [1] 1.12 µM | [5] 2.33 µM

CCN1CCC[C@H]1CNC(=O)c1c(O)c(Cl)cc(Cl)c1OC
inactive: [1] | [4] | [5] | [6]

c1cnc(N2CCN(Cc3ccc4c(c3)OCO4)CC2)nc1
inactive: [1] | [4] | [5] | [8]

C[C@]12C=CC(=O)C=C1CC[C@H]1[C@@H]3C[C@@H](O)[C@](O)(C(=O)CO)[C@@]3(C)C[C@H](O)[C@@]12F
inactive: [1] | [4] | [5] | [8]

COc1ccc(CCN(C)CCCC(C#N)(c2cc(OC)c(OC)c(OC)c2)C(C)C)cc1OC (stereo unspecified)
active: [1] 2.82 µM
inactive: [3] | [4] | [5] | [8] | [6]

CC(C)(C)NCC(O)c1cc(O)cc(O)c1 (stereo unspecified)
inactive: [1] | [3] | [4] | [8]

C(=C\c1ccccc1)/CN1CCN(C(c2ccccc2)c2ccccc2)CC1
active: [1] 11.2 µM
inactive: [4] | [5] | [6]

CCO/C([O-])=N/c1c[n+](N2CCOCC2)no1
inactive: [1] | [4] | [5]

CCN(CC)CCNC(=O)c1ccc(NC(C)=O)cc1
inactive: [1] | [3] | [4] | [5] | [8] | [6]

CN1CCN(C2=Nc3ccccc3Oc3ccc(Cl)cc32)CC1
inactive: [3] | [4] | [5] | [8] | [6]
active: [1] 10 µM

CN(C)CC[C@@H](c1ccc(Br)cc1)c1ccccn1
inactive: [1] | [4] | [5]

CN/C(=C\[N+](=O)[O-])NCCSCc1ccc(CN(C)C)o1
inactive: [7] | [9] | [3] | [4] | [6]

CCc1cccc(N(C)C(N)=Nc2cccc3ccccc23)c1
active: [1] 11.2 µM
inactive: [4] | [5]

CCOC(=O)C1=C(C)NC(C)=C(C(=O)OC)C1c1cccc(Cl)c1Cl (stereo unspecified)
active: [1] 12.6 µM
inactive: [3] | [4] | [8]

CC[N+](C)(C)c1cccc(O)c1
inactive: [1] | [4] | [5] | [8] | [6]
